Results taken from PubChem BioAssay (Tox21).
Results filed as inconclusive are left out. Entries that show only a call come without a potency. Calls of active or inactive are those of the source. Unless noted, the call rests on the fitted dose curve; in most records, active means well fitted curve in the direction sought with a large enough effect in the repeat runs; inconclusive means weak or mixed curves; inactive means no such curve, though single readings can be large; an effect the other way counts as inactive or inconclusive.

Assays:
[1] = qHTS assay to identify small molecule antagonists of the progesterone receptor (PR) signaling pathway - cell viability counter screen (AID 1346798); conditions: PR-UAS-bla HEK293T viability, CellTiter-Glo luminescence, 16 h; series mostly up to 92.4 µM; further: nearly all actives have a fitted effect of over 50% in size
Summary of the method: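 PR-UAS-bla HEK293T cells, 3,000/well in 2% charcoal-stripped FBS medium, dosed with compounds plus R5020 agonist and incubated 16 h at 37C. Viability then measured in the same wells by CellTiter-Glo luminescence after 30 min at RT.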

[2] = qHTS assay to identify small molecule agonists of the progesterone receptor (PR) signaling pathway - cell viability counter screen (AID 1346799; calls by dose curve; further: nearly all actives have a fitted effect of over 45% in size; further: potency means the concentration at half of the fitted maximal effect); conditions: PR-UAS-bla HEK293T viability, CellTiter-Glo luminescence, 16 h; series mostly up to 92.4 µM
Summary of the method: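 Counter screen in the PR-UAS-bla HEK293T wells (2% charcoal-stripped FBS, 16 h compound exposure at 37 C) after the bla read. CellTiter-Glo added, 30 min at room temperature, luminescence read as cell viability.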

[3] = qHTS assay to identify small molecule antagonists of the TGF-beta/Smad signaling pathway - cell viability counter screen (AID 1346824); conditions: SBE-bla HEK293T viability, CellTiter-Glo luminescence; series mostly up to 76.8 µM; further: nearly all actives have a fitted effect of over 50% in size
Summary of the method: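 SBE-bla HEK 293T cells, incubated overnight, then compound plus 0.25 ng/mL TGF-beta1 (stock added) for 5 hr at 37 C. Viability was read in the same wells by CellTiter-Glo luminescence after 30 min at room temperature.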

[4] = qHTS assay to identify small molecule agonists of the TGF-beta/Smad signaling pathway - cell viability counter screen (AID 1346829); conditions: SBE-bla HEK293T viability, CellTiter-Glo luminescence, 5 h; series mostly up to 76.8 µM; further: top concentration of the series differs between compounds; nearly all actives have a fitted effect of over 45% in size
Summary of the method: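 CellTiter-Glo luminescence readout; SBE-bla HEK 293T cells, overnight plating, compound 5 hr at 37 C/5% CO2, then bla substrate 2 hr RT, then CellTiter-Glo 30 min RT.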

[5] = qHTS assay to identify small molecule agonists of the TGF-beta/Smad signaling pathway (AID 1346859; active means well fitted activation curve with a large enough effect in the signal ratio in the repeat runs, not every such curve was filed as active; the % refers to the signal ratio); conditions: SBE-bla HEK293T, TGF-beta/Smad beta-lactamase reporter, 5 h; series mostly up to 76.8 µM
Summary of the method: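 SBE-bla HEK293T cells plated overnight, then compound exposure for 5 h at 37 C. Beta-lactamase reporter read with LiveBLAzer B/G FRET substrate after 2 h at room temperature, fluorescence at 405 nm excitation, 460/530 nm emission.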

[6] = Human pregnane X receptor (PXR) small molecule agonists, qHTS cell viability counter screen (AID 1346977); conditions: PXR-Luc HepG2 viability, CellTiter-Fluor, 24 h; series mostly up to 92.4 µM; further: nearly all actives have a fitted effect of over 50% in size
Summary of the method: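 PXR-Luc HepG2 cells (2,000/well, 5% charcoal-stripped FBS) preincubated 5 hr, then exposed to compounds 24 hr at 37 C. Viability read in the same wells by CellTiter-Fluor fluorescence, reagent added at 23 hr, 1 hr incubation.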

[7] = Caspase-3/7 induction in HepG2 cells by small molecules, qHTS assay (AID 1346978); conditions: HepG2 caspase-3/7 activation, Caspase-Glo luminescence, 17 h; series mostly up to 92.4 µM; further: nearly all actives have a fitted effect of over 15% in size
Summary of the method: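 Wild-type HepG2 cells, 2,000/well, settled 5 hr at 37 C and 5% CO2, then compound-treated for 17 hr; caspase-3/7 activity read by luminescent Caspase-Glo 3/7 after 30 min at room temperature.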

[8] = target: Thyrotropin-releasing hormone receptor (Homo sapiens) (UniProt P34981); assay: qHTS assay to identify small molecule antagonists of the thyrotropin-releasing hormone receptor (TRHR) signaling pathway (AID 1346877; active means well fitted inhibition curve with a large enough effect in the repeat runs, not every such curve was filed as active); conditions: TRHR-HEK293, TRH-induced calcium fluorescence, antagonist mode; series mostly up to 51.3 µM
Thyrotropin-releasing hormone receptor (Homo sapiens), sequence (P34981 whole entry, looked up): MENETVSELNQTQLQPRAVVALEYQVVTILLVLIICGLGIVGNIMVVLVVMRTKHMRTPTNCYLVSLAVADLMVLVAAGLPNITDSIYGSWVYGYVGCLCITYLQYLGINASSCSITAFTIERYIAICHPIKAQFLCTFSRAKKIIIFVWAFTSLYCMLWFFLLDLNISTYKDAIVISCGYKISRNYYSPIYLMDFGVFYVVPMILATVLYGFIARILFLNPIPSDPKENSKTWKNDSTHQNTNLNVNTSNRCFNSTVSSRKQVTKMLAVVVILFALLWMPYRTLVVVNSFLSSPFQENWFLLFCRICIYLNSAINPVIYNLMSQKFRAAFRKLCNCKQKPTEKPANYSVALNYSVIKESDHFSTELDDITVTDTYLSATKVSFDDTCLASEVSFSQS
Summary of the method: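 Overnight-plated (18 h, 37 °C) HEK293 cells expressing TRHR were dye-loaded 2 h, treated with compound, then stimulated with TRH at 1 nM final. Fluorescence intensity was captured every second for 3 min.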

[9] = target: Thyrotropin-releasing hormone receptor (Homo sapiens) (UniProt P34981); assay: qHTS assay to identify small molecule agonists of the thyrotropin-releasing hormone receptor (TRHR) signaling pathway (AID 1346891; calls by dose curve); conditions: TRHR-HEK293 calcium fluorescence, agonist mode; series mostly up to 57.6 µM
Summary of the method: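 HEK293 cells expressing TRHR plated 18 h at 37 C/5% CO2, calcium dye-loaded 2 h at 37 C, then compound added (agonist mode); kinetic calcium fluorescence read 3 min at 1 s intervals; 15 concentrations in triplicate.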

Row | Structure (SMILES) | Potency [1] | Potency [2] | outcome [3] | outcome [4] | outcome [5] | Potency [6] | Potency [7] | outcome [8] | outcome [9]
1 | Cc1ccc2ccc(Cl)cc2n1 | inactive | inactive | inactive | inactive | inactive | inactive | inactive | – | –
2 | CCCC(=O)C(C)=O | inactive | inactive | inactive | inactive | inactive | inactive | – | – | –
3 | CCCCCOC(=O)CCC | inactive | inactive | inactive | inactive | inactive | inactive | inactive | – | –
4 | CCOCCOCCOCC | inactive | inactive | inactive | inactive | inactive | inactive | – | inactive | inactive
5 | O=C1c2ccccc2C(=O)C1c1ccccc1 | inactive | inactive | inactive | inactive | – | inactive | inactive | inactive | inactive
6 | N[C@@H](CCC(=O)Nc1ccc([N+](=O)[O-])cc1)C(=O)O | inactive | inactive | inactive | inactive | inactive | – | inactive | inactive | inactive
7 | COc1ccc(S(=O)(=O)N2c3ccc(Cl)cc3[C@@](O)(c3ccccc3Cl)[C@H]2C(=O)N2CCC[C@@H]2C(N)=O)cc1OC | inactive | inactive | inactive | inactive | inactive | inactive | inactive | inactive | inactive
8 | CC(C)N(c1ccccc1)C(C)C | inactive | inactive | inactive | inactive | inactive | inactive | inactive | – | –
9 | CC(C)(C)c1cc(CCC(=O)NN)cc(C(C)(C)C)c1O | inactive | inactive | inactive | inactive | – | inactive | inactive | inactive | inactive
10 | C=C1CC/C=C(\C)CC[C@@H]2[C@@H]1CC2(C)C | inactive | inactive | inactive | inactive | inactive | inactive | inactive | – | –
11 | CNC(=O)[C@H]1O[C@@H](n2cnc3c(NCc4cc(Cl)ccc4OCc4cc(C)no4)ncnc32)[C@H](O)[C@@H]1N | inactive | inactive | inactive | inactive | inactive | inactive | inactive | inactive | inactive
12 | CCCCN | inactive | inactive | inactive | inactive | inactive | inactive | inactive | inactive | inactive
13 | O=P(O)(O)OP(=O)(O)O | – | inactive | inactive | inactive | inactive | inactive | – | inactive | inactive
14 | OCCCCC(O)CO (centres undefined) | – | – | inactive | inactive | inactive | inactive | inactive | inactive | inactive
15 | CCC(C)NC(N)=O (centres undefined) | inactive | inactive | – | inactive | inactive | inactive | – | inactive | inactive
16 | COc1cc(NS(=O)(=O)c2ccc(N)cc2)nc(OC)n1 | inactive | – | inactive | inactive | – | inactive | inactive | inactive | inactive
17 | CC1=C(C(=O)O)N2C(=O)[C@@H](NC(=O)[C@H](N)c3ccc(O)cc3)[C@H]2SC1 | – | inactive | inactive | inactive | inactive | inactive | inactive | – | –
18 | CCOC(=O)[C@H](CCc1ccccc1)N[C@@H](C)C(=O)N1C(=O)N(C)C[C@H]1C(=O)O | inactive | inactive | – | inactive | inactive | inactive | inactive | inactive | inactive
19 | O=C(/N=N/C(=O)OCc1ccccc1)OCc1ccccc1 | – | inactive | – | inactive | inactive | inactive | inactive | inactive | inactive
20 | COc1nccnc1NS(=O)(=O)c1ccc(N)cc1 | inactive | inactive | – | inactive | inactive | inactive | inactive | inactive | –
21 | C[C@@H]1O[C@@H](O[C@@H]2[C@@H](O)[C@H](OCCc3ccc(O)c(O)c3)O[C@H](CO[C@@H]3O[C@H](CO)[C@@H](O)[C@H](O)[C@H]3O)[C@H]2OC(=O)/C=C/c2ccc(O)c(O)c2)[C@H](O)[C@H](O)[C@H]1O | – | inactive | inactive | inactive | inactive | – | inactive | inactive | inactive
22 | C=CCCCCCCCCCCCC | inactive | inactive | – | inactive | inactive | inactive | inactive | inactive | inactive
23 | CC1(C)S[C@@H]2[C@H](N=CN3CCCCCC3)C(=O)N2[C@H]1C(=O)O | inactive | – | inactive | inactive | – | inactive | inactive | inactive | inactive
24 | O=C1c2cccc3c2[C@H](CCC3)CN1[C@@H]1CN2CCC1CC2 | – | 26.6 µM (active) | inactive | inactive | inactive | – | inactive | inactive | inactive
25 | CC(C(=O)O)c1ccc2c(c1)CC(=O)c1ccccc1S2 (centres undefined) | inactive | inactive | inactive | inactive | – | inactive | inactive | – | –

Row | Structure (SMILES) | Potency [1] | Potency [2] | outcome [3] | outcome [4] | outcome [5] | Potency [6] | Potency [7] | outcome [8] | outcome [9]
26 | CC(S)C(=O)NCC(=O)O (centres undefined) | inactive | – | inactive | inactive | inactive | inactive | inactive | inactive | inactive
27 | CCOC(=O)CC(=O)c1ccccc1 | – | inactive | inactive | inactive | inactive | inactive | inactive | inactive | –
28 | O=C(OCC(COC(=O)c1cccnc1)(COC(=O)c1cccnc1)COC(=O)c1cccnc1)c1cccnc1 | – | inactive | inactive | inactive | inactive | inactive | inactive | inactive | –
29 | Cc1cc2cc3c(C)cc(=O)oc3c(C)c2o1 | inactive | inactive | – | inactive | inactive | inactive | inactive | inactive | inactive
30 | O=C(Nc1ccc(Cl)c(Cl)c1)C1CC1 | inactive | – | inactive | inactive | – | inactive | inactive | inactive | inactive
31 | O=S(=O)(O)c1cc(O)c2ccc(Nc3ccccc3)cc2c1 | – | inactive | inactive | inactive | inactive | inactive | inactive | inactive | inactive
32 | Cc1cccc(OCC(O)CNC(C)(C)C)c1C (centres undefined) | – | inactive | inactive | inactive | inactive | inactive | inactive | inactive | inactive
33 | C#CC(C)N(C)C(=O)Nc1ccc(Cl)cc1 (centres undefined) | – | inactive | inactive | – | – | inactive | inactive | inactive | inactive
34 | COc1ccc2c(c1)C(=O)N(CCc1ccc(S(=O)(=O)NC(=O)NC3CCCCC3)cc1)C(=O)C2(C)C | inactive | – | inactive | inactive | – | inactive | – | inactive | inactive
35 | CN=C(NC#N)Nc1ccc(C2=NNC(=O)CC2C)cc1 (centres undefined) | – | inactive | – | inactive | inactive | inactive | inactive | – | –
36 | CN1C(C)(C)CCCC1(C)C | – | inactive | inactive | inactive | inactive | inactive | inactive | inactive | –
37 | OCCN(CCO)c1cccc(Cl)c1 | – | inactive | inactive | inactive | inactive | inactive | – | inactive | inactive
38 | c1ccc2c(c1)ccc1c3ccccc3ccc21 | inactive | inactive | – | inactive | inactive | inactive | inactive | inactive | inactive
39 | COc1cc(N)ccc1C | inactive | – | – | inactive | inactive | inactive | inactive | – | –
40 | C=C(C)C(=O)OCCNC(C)(C)C | – | – | inactive | inactive | – | inactive | inactive | inactive | inactive
41 | O=C(CCNNC(=O)c1ccncc1)NCc1ccccc1 | – | inactive | inactive | inactive | inactive | inactive | inactive | inactive | inactive
42 | Cc1[nH]cnc1-c1ccc(Cl)cc1 | – | – | inactive | inactive | inactive | inactive | – | inactive | –
43 | c1ccc2nccnc2c1 | – | – | inactive | inactive | – | inactive | inactive | inactive | inactive
44 | CC(C)C(=O)OCCc1ccccc1 | inactive | inactive | – | inactive | inactive | inactive | inactive | inactive | inactive
45 | C=CC(OCC)OCC | – | inactive | inactive | inactive | inactive | inactive | – | inactive | inactive
46 | Cc1cc(Cl)c(C)cc1Cl | – | inactive | inactive | inactive | inactive | inactive | – | inactive | inactive
47 | CCOC(=O)/C=C/c1ccccc1 | inactive | inactive | – | inactive | inactive | inactive | inactive | inactive | –
48 | COc1ccc2nc(SCc3ncc(C)c(OC)c3C)[nH]c2c1 | – | inactive | inactive | inactive | inactive | inactive | inactive | – | –
49 | NS(=O)(=O)c1cc2c(cc1Cl)CN(C1CCCCC1)C2=O | inactive | inactive | – | inactive | – | inactive | inactive | inactive | –
50 | Nc1ccc([N+](=O)[O-])c(N)c1 | inactive | inactive | – | inactive | inactive | – | inactive | inactive | inactive
